Values joined by “and” are separate entries in the source; they are usually repeats but may differ in a detail not shown here. Equal entries are not always repeated. A structure can be active in one record and inactive in another. Active and inactive are the calls of the source.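 The calls were made as follows, unless noted: active = normalized viability below 100% at a tested concentration; inactive = the rest.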
Key:
[1] = Wnt pathway potentiators raising nuclear beta-catenin – imaging, WNT3A-conditioned medium, mouse C2C12, NPC library, primary screen (AID 1117326; in the data active = nuclear beta-catenin stimulation mostly above about 4.2%, no sharp cut-off; inactive = mostly below about 10%); settings: stronger effect = higher value
[2] = stimulators of insulin release from INS-1E, primary screen, cell-based, 5 mM glucose, NPC library (AID 1117329;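 active = compound raises insulin release from rat beta cells at 5 mM glucose, no numeric limit stated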); settings: rat INS-1E insulin secretion, at 10 µM, stronger effect = higher value
[3] = growth inhibition of GSK3B-pretreated HCT116 cells – cell-based, CellTiter-Glo, 0.2 to 20 µM (AID 1117336;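 active = compounds lowering colon cancer cell viability after pretreatment blocking the GSK3B kinase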); settings: HCT116 viability after GSK3B inhibitor, at 20 µM, stronger effect = higher value
[4] = inhibition of endothelial tube formation, primary screen, imaging, VEGF stimulated, CD31 staining, tube area, NPC library (AID 1117340;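 active = compound that reduces growth-factor-driven endothelial tube area in a mixed cell culture, no cutoff stated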); settings: VEGF-stimulated ADSC/ECFC co-culture, at 10 µM, stronger effect = higher value
[5] = GLP1 release stimulators, primary, NCI-H716, NPC library (AID 1117341;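 active = compound raises GLP1 secretion from the human gut endocrine cells, with no numeric limit stated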); settings: NCI-H716 cells, at 10 µM, stronger effect = higher value
[6] = HCT116 colon cancer cell growth inhibition, primary screen, CellTiter-Glo luminescence, NPC library (AID 1117342;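 active = compounds that lower survival of HCT116 colon cancer cells in the luminescence readout, no numeric limit stated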); settings: at 20 µM (top of the series)
[7] = reduced SW480 viability measured with CellTiter-Glo, NPC library, primary (AID 1117343;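 active = compounds that lower viability of the colon cancer cells in the luminescence readout, with no numeric limit stated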); settings: CellTiter-Glo luminescence; at 20 µM (top of the series)
[8] = NPC library primary testing for decreased DLD-1 cell viability via CellTiter-Glo (AID 1117346;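 active = compounds that lower survival of DLD-1 colon cancer cells in the luminescence readout, no cutoff given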); settings: DLD-1 viability, CellTiter-Glo luminescence; at 20 µM (top of the series)
[9] = molecular target: 6-phosphogluconate dehydrogenase, decarboxylating (Homo sapiens) (UniProt P52209); assay: inhibition of human phosphogluconate dehydrogenase – biochemical, recombinant enzyme, NADPH absorbance, primary screen (AID 1159550;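 active = at least 20% inhibition of 6-phosphogluconate dehydrogenase activity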); settings: recombinant 6PGD, NADPH absorbance 341 nm; at 10 µM; stronger effect = higher value
Chain of 6-phosphogluconate dehydrogenase, decarboxylating (Homo sapiens) (P52209 whole entry, looked up): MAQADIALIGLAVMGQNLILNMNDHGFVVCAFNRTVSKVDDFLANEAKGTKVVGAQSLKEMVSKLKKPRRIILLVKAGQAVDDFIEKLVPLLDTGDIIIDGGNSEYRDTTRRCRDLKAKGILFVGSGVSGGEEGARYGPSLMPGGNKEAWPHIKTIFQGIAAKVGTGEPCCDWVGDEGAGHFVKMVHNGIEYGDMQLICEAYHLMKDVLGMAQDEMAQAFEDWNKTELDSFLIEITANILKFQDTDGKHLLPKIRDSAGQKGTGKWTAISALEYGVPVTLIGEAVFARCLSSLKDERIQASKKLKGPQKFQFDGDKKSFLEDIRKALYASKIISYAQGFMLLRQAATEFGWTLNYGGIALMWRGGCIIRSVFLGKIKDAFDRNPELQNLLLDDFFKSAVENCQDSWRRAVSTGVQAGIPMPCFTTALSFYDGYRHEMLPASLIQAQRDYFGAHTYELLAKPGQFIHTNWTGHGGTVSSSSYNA

[10] = modulation of C. elegans fzo-1 (AID 1259413; call rule not given here;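 also: fzo-1 mutant C. elegans worms in liquid wells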); settings: C. elegans fzo-1 modulator screen, mean read-out; stronger effect = higher value
[11] = EMT-state selective cytotoxicity in co-culture – imaging, PC-3E GFP, TEM4-18 mCherry, primary screen (AID 1345086;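 active = compounds killing one labelled cell type while sparing the other, by normalised counts and ratio limits, not self-fluorescent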;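 as to all read-outs here: cells exposed to compound for 72 h before imaging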;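 as to red/green cell ratio (normalised): normalised mesenchymal count divided by normalised epithelial count so high means epithelial killing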); settings: PC-3E GFP / TEM4-18 mCherry co-culture, imaging cell counts, at 1 µM; for red/green cell ratio (normalised): actives lie on both sides, counts scaled to control wells, 1 = unselective
[12] = MELAS cybrid and Rieske KO viability enhancers – cell-based, MELAS cybrids, Rieske KO mouse fibroblasts, CellTiter-Glo, primary screen (AID 1508586;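 active = mean z-score across replicates of 1.96 or higher in either the MELAS or the Rieske mutant cell line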;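 also: z relative to plate mean and SD of compound and empty wells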); settings: low glucose
[13] = molecular target: NAD(+) hydrolase SARM1 (Homo sapiens) (UniProt Q6SZW1); assay: blocking NAD cleavage by SARM1 SAM-TIR – cell lysate, NAD-Glo luminescence (AID 1508614;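 active = compound whose remaining NAD level is above about 45 nM, limit read from the data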;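 also: higher remaining NAD means stronger inhibition of SARM1 NADase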); settings: SAM-TIR HEK293T lysate NADase, at 1 µM, stronger effect = higher value
Chain of NAD(+) hydrolase SARM1 (Homo sapiens) (Q6SZW1 whole entry, looked up, the tested form may be a part): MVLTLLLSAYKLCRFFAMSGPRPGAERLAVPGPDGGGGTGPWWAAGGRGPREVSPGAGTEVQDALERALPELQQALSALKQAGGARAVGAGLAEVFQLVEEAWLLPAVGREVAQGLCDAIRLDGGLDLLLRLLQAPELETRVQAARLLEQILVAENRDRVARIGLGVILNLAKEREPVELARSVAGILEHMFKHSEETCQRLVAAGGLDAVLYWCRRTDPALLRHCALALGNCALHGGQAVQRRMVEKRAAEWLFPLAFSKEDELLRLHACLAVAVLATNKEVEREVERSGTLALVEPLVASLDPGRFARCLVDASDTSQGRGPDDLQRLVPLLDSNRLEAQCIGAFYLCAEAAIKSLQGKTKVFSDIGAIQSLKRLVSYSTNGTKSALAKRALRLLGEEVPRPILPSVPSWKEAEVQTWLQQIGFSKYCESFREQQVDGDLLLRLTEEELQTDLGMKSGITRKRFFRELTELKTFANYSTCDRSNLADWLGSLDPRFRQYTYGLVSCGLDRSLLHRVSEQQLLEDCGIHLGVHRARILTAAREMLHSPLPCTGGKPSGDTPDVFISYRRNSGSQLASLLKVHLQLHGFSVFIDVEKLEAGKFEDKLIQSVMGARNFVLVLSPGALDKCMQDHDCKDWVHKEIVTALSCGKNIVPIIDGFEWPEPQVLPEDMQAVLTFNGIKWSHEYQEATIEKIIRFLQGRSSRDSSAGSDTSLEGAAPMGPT

[14] = molecular target: Mitogen-activated protein kinase 7 (Homo sapiens) (UniProt Q13164); assay: Gal4-ERK5 driven luciferase induction – cell-based, HTS, primary screen (AID 1508626;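 active = luciferase signal above three times the same-plate solvent-only control wells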;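 also: luciferase driven by Gal4-ERK5 fusion binding five Gal4 sites before minimal TATA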); settings: HeLa Gal4-ERK5 transactivation, 18 h, at 5 µM, stronger effect = higher value
Chain of Mitogen-activated protein kinase 7 (Homo sapiens) (Q13164 whole entry, looked up, the tested form may be a part): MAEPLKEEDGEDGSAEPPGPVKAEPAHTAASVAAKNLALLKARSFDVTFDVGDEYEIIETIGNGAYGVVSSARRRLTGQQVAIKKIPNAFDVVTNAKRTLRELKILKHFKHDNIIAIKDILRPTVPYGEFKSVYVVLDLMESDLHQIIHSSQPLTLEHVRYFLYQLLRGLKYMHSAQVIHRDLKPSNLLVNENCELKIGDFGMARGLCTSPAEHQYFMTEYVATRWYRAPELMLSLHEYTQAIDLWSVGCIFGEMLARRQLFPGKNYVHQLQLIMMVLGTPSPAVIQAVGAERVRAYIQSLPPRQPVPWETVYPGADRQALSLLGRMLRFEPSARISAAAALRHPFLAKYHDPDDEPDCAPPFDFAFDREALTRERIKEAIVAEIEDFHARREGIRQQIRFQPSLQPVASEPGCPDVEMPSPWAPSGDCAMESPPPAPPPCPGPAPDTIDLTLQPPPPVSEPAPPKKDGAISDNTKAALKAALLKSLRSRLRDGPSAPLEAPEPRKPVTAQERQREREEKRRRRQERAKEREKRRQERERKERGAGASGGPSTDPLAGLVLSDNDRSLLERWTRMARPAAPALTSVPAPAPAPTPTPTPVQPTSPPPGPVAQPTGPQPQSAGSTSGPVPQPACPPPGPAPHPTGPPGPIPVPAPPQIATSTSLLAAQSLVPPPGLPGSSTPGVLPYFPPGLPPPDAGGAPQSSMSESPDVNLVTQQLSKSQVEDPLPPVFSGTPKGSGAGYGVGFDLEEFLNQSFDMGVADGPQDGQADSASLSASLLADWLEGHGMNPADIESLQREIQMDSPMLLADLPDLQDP

F380Y = assay: BK channel mutant inhibitors and activators – cell-based, U2OS BacMam, thallium flux, beta subunits, selectivity assay, profiling panel (AID 1259406;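 active = thallium flux through the channel raised or lowered by more than 3 SD from vehicle-only wells, actives on both sides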;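 also: initial slope of Thallos dye fluorescence rise after thallium is added; log ratio against the mean of 0.3% DMSO vehicle wells on the same plate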); settings: U2OS BacMam BK variants, at 30 µM
F380Y/beta1 = assay: as above; settings: U2OS BacMam BK variants, at 30 µM
F380Y/beta2Delta = assay: as above; settings: U2OS BacMam BK variants, at 30 µM
F380Y/beta4 = assay: as above; settings: U2OS BacMam BK variants, at 30 µM
[15] = drug combination growth inhibition, ovarian cancer – cell-based, oncology-focused library, rucaparib conditional, profiling panel (AID 1508598); settings: patient-derived ovarian cancer cells, CellTiter-Glo viability, 144 h, stronger effect = lower value
[16] = growth inhibition, single agents and combos, ICB984, cell-based, cisplatin or BGB combos, synergistic combos for chromothripsis tumors (AID 1671451; call rule not given here;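 also: cells exposed for 96 hours before readout; 0% = vehicle DMSO and 100% = killing by high DMSO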); settings: ICB984 medulloblastoma cells, drug combinations, stronger effect = higher value
[17] = measured here: epithelial PC-3E GFP cell survival
[18] = measured here: mesenchymal TEM4-18 mCherry cell survival
[19] = MELAS cybrid survival, CellTiter-Glo 48 h, stronger effect = higher value
[20] = Rieske KO mouse fibroblast survival, CellTiter-Glo 72 h

CC1Cc2ccccc2N1NC(=O)c1ccc(Cl)c(S(N)(=O)=O)c1 (stereo unspecified)
inactive: nuclear beta-catenin stimulation ([1]; at 10 µM) 1% | insulin secretion stimulation [2] -0.1% | viability decrease [3] -7.2% | tube area decrease [4] 2.8% | GLP1 secretion stimulation [5] 4.6% | inhibition of viability [6] -2.13% | viability decrease (inhibition) [7] -2.3% | viability decrease (inhibition) [8] 3.8% | inhibition [9] 0.53% | mean signal [10] 231 | red/green cell ratio (normalised) [11] 1.37 | z-score [12, 19] -0.244 and 0.521 and 0.421 | remaining NAD [13] 10 nM | luciferase signal [14] 56 AU | log fold change Tl+ flux (F380Y) 0.00177 | log fold change Tl+ flux (F380Y/beta1) 0.039 | log fold change Tl+ flux (F380Y/beta2Delta) 0.049 | log fold change Tl+ flux (F380Y/beta4) 0.0552
1.38: normalised cell number [11, 18]
0.75 and 0.194 and 0.772: z-score [12, 20]
1.01: normalised cell number [11, 17]
6%: nuclear beta-catenin stimulation ([1]; stimulation, at 2 µM)

NNCCc1ccccc1
inactive: nuclear beta-catenin stimulation ([1]; at 10 µM) 1.9% | insulin secretion stimulation [2] -0.6% | viability decrease [3] -32% | tube area decrease [4] 7.4% | GLP1 secretion stimulation [5] -0.4% | inhibition of viability [6] 5.1% | viability decrease (inhibition) [7] -14.5% | viability decrease (inhibition) [8] 7.4% | inhibition [9] 8.47% | mean signal [10] 213 | red/green cell ratio (normalised) [11] 0.88 | z-score [12, 19] -0.122 | remaining NAD [13] 10 nM | luciferase signal [14] 44 AU | log fold change Tl+ flux (F380Y) 0.0104 | log fold change Tl+ flux (F380Y/beta1) -0.0168 | log fold change Tl+ flux (F380Y/beta2Delta) -0.0213 | log fold change Tl+ flux (F380Y/beta4) 0.00368
1.03: normalised cell number [11, 17]
0.91: normalised cell number [11, 18]
-0.108: z-score [12, 20]
0.7%: nuclear beta-catenin stimulation ([1]; stimulation, at 2 µM)

CC(COc1ccccc1)N(CCCl)Cc1ccccc1 (stereo unspecified)
1.17: normalised cell number [11, 17]
inactive: nuclear beta-catenin stimulation ([1]; at 10 µM) 1.1% | insulin secretion stimulation [2] 2.8% | viability decrease [3] -32.1% | tube area decrease [4] 7% | GLP1 secretion stimulation [5] 3.8% | inhibition of viability [6] -3.6% | viability decrease (inhibition) [7] 13% | viability decrease (inhibition) [8] -2.9% | inhibition [9] 0.0837% | mean signal [10] 239 | red/green cell ratio (normalised) [11] 1.22 | z-score [12, 19] -0.333 and -0.71 and -0.596 | remaining NAD [13] 10 nM | luciferase signal [14] 68 AU | log fold change Tl+ flux (F380Y) -0.0529 | log fold change Tl+ flux (F380Y/beta1) -0.00151 | log fold change Tl+ flux (F380Y/beta2Delta) -0.054 | log fold change Tl+ flux (F380Y/beta4) -0.0516
1.43: normalised cell number [11, 18]
0.469 and 0.0989 and -0.341: z-score [12, 20]
-0.3%: nuclear beta-catenin stimulation ([1]; stimulation, at 2 µM)

O=C1c2c(O)ccc(O)c2C(=O)c2c(NCCNCCO)ccc(NCCNCCO)c21
0.2: normalised cell number [11, 17]
100% (inactive) and 94.2% (active): viability ([15]; at 0.000305 µM, OCI-P5x cells, without rucaparib)
14.4%: nuclear beta-catenin stimulation ([1]; stimulation, at 2 µM)
-40.5%: inhibition ([16]; cisplatin combo, at 0.5 µM)
-32.5%: inhibition ([16]; cisplatin combo, at 5 µM)
109% (inactive) and 96.8% (active): viability ([15]; at 0.00122 µM, OCI-P5x cells, without rucaparib)
17.1%: inhibition ([16]; BGB IC20 combo, at 0.005 µM)
14.7%: inhibition ([16]; BGB IC40 combo, at 0.005 µM)
-34.5%: inhibition ([16]; measured here: 5 uM single agent, at 5 µM)
active: nuclear beta-catenin stimulation ([1]; at 10 µM) 79.6% | viability decrease [3] 102% | tube area decrease [4] 109% | inhibition of viability [6] 101% | viability decrease (inhibition) [7] 102% | viability decrease (inhibition) [8] 96.1% | viability ([15]; at 0.000305 µM, OCI-P5x cells, with rucaparib 20 µM, 100% = cells with rucaparib alone) 85.2% and 88.1% | viability ([15]; at 0.00122 µM, OCI-P5x cells, with rucaparib 20 µM, 100% = cells with rucaparib alone) 98.9% and 93.9% | viability ([15]; at 0.00488 µM, OCI-P5x cells, with rucaparib 20 µM, 100% = cells with rucaparib alone) 97.7% and 84.3% | viability ([15]; at 0.0195 µM, OCI-C5x cells, with rucaparib 10 µM, 100% = cells with rucaparib alone) 83.6% and 77% | viability ([15]; at 0.0195 µM, OCI-C5x cells, without rucaparib) 87.9% and 74.9% | viability ([15]; at 0.0195 µM, OCI-P5x cells, with rucaparib 20 µM, 100% = cells with rucaparib alone) 86.2% and 68.2% | viability ([15]; at 0.0195 µM, OCI-P5x cells, without rucaparib) 74.8% and 44.3% | viability ([15]; at 0.0781 µM, OCI-C5x cells, with rucaparib 10 µM, 100% = cells with rucaparib alone) 89.4% and 82.8% | viability ([15]; at 0.0781 µM, OCI-C5x cells, without rucaparib) 78.8% and 86.1% | viability ([15]; at 0.0781 µM, OCI-P5x cells, with rucaparib 20 µM, 100% = cells with rucaparib alone) 52.6% and 49.6% | viability ([15]; at 0.0781 µM, OCI-P5x cells, without rucaparib) 27.2% and 21.5% | viability ([15]; at 0.313 µM, OCI-C5x cells, with rucaparib 10 µM, 100% = cells with rucaparib alone) 76.1% and 60.1% | viability ([15]; at 0.313 µM, OCI-C5x cells, without rucaparib) 57% and 56.6% | viability ([15]; at 0.313 µM, OCI-P5x cells, with rucaparib 20 µM, 100% = cells with rucaparib alone) 25.3% and 26% | viability ([15]; at 0.313 µM, OCI-P5x cells, without rucaparib) 12.4% and 12.3% | viability ([15]; at 1.25 µM, OCI-C5x cells, with rucaparib 10 µM, 100% = cells with rucaparib alone) 13.3% and 11.4% | viability ([15]; at 1.25 µM, OCI-C5x cells, without rucaparib) 15% and 15.4% | viability ([15]; at 1.25 µM, OCI-P5x cells, with rucaparib 20 µM, 100% = cells with rucaparib alone) 7.5% and 9.35% | viability ([15]; at 1.25 µM, OCI-P5x cells, without rucaparib) 6.58% and 5.99% | viability ([15]; at 5 µM, OCI-C5x cells, with rucaparib 10 µM, 100% = cells with rucaparib alone) 3.19% and 2.94% | viability ([15]; at 5 µM, OCI-C5x cells, without rucaparib) 2.31% and 2.92% | viability ([15]; at 5 µM, OCI-P5x cells, with rucaparib 20 µM, 100% = cells with rucaparib alone) 6.35% and 8.96% | viability ([15]; at 5 µM, OCI-P5x cells, without rucaparib) 6.78% and 6.39%
104% (inactive) and 93.6% (active): viability ([15]; at 0.00488 µM, OCI-C5x cells, with rucaparib 10 µM, 100% = cells with rucaparib alone)
0.12: normalised cell number [11, 18]
101%: inhibition ([16]; BGB IC40 combo, at 0.05 µM) | inhibition ([16]; cisplatin combo, at 0.05 µM)
inactive: insulin secretion stimulation [2] 3.9% | GLP1 secretion stimulation [5] -17.3% | inhibition [9] 13% | mean signal [10] 214 | red/green cell ratio (normalised) [11] 0.57 | viability ([15]; at 0.000305 µM, OCI-C5x cells, with rucaparib 10 µM, 100% = cells with rucaparib alone) 111% and 109% | viability ([15]; at 0.000305 µM, OCI-C5x cells, without rucaparib) 114% and 118% | viability ([15]; at 0.00122 µM, OCI-C5x cells, with rucaparib 10 µM, 100% = cells with rucaparib alone) 114% and 109% | viability ([15]; at 0.00122 µM, OCI-C5x cells, without rucaparib) 117% and 115% | viability ([15]; at 0.00488 µM, OCI-C5x cells, without rucaparib) 113% and 104% | remaining NAD [13] 10 nM | luciferase signal [14] 20 AU | inhibition ([16]; at 0.5 µM) -30% | log fold change Tl+ flux (F380Y) -0.0248 | log fold change Tl+ flux (F380Y/beta1) -0.0573 | log fold change Tl+ flux (F380Y/beta2Delta) 0.00615 | log fold change Tl+ flux (F380Y/beta4) -0.0582
107% (inactive) and 84.4% (active): viability ([15]; at 0.00488 µM, OCI-P5x cells, without rucaparib)
